# Reference: PubChem BioAssay
# Calls of active or inactive are those of the source.
# What was measured:
# [1] = E. coli DRC41 culture turbidity changes, primary screen, E. coli filamentation inducer project, strain DRC41, OD650, 48 h (AID 1152);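 further: E. coli MC1000 strain DRC41 lacking acrAB efflux pump and sulA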; settings: E. coli DRC41 (acrAB sulA), higher = more signal, called active from +8 up or from −8 down
# [2] = small-molecule binders of probe aLefty1, primary screen, biochemical, small-molecule microarray, 635/667 nm fluorescence (AID 1153); settings: higher = more signal;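 further: score merges spot fluorescence with signal-to-noise ratio from the scanned slide images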
# [3] = PSAC antagonists in infected red cells, primary screen, cell-based, P. falciparum Indochina, OD700, 1 h (AID 1154); settings: P. falciparum Indochina infected RBC osmotic lysis, higher = more signal, called active from +8 up or from −8 down
# [4] = PSAC antagonists in infected red cells, primary screen, cell-based, P. falciparum Indochina, OD700, 2 h (AID 1155);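 further: lysis reports solute entry through the parasite surface anion channel PSAC; channel blockers reduce lysis of infected cells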; settings: P. falciparum Indochina infected erythrocytes, osmotic lysis OD700; higher = more signal, called active from +8 up or from −8 down
# [5] = osmotic lysis modulators in infected erythrocytes, primary screen, PSAC antagonist project, cell-based, P. falciparum Indochina, OD700, 3 h (AID 1156); settings: higher = more signal, called active from +8 up or from −8 down
# [6] = PSAC antagonists in infected red cells, primary screen, cell-based, P. falciparum Indochina, OD700, 18 h (AID 1157); settings: P. falciparum Indochina infected erythrocytes, osmotic lysis OD700, 18 h; higher = more signal, called active from +8 up or from −8 down
# [7] = modulators of S6 phosphorylation in cells, primary screen, cell-based, A549, cytoblot, luminescence, serum-stimulated (AID 1158); settings: A549 phospho-S6 cytoblot, 5 h, higher = more signal;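 further: serum-stimulated A549 lung adenocarcinoma cells; signal is phosphorylated S6 detected by cytoblot immunostaining with HRP secondary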
# [8] = target: NADPH oxidase 2 (Homo sapiens) (UniProt P04839); assay: NOX2-dependent H2O2 signal modulators, primary screen, NOX inhibitor project, cell-based, HEK293-NOX2, PMA-stimulated, Amplex Red fluorescence (AID 1159); settings: 45 min, higher = more signal, called active from +8 up or from −8 down; further: test concentration not given here
# Sequence of NADPH oxidase 2 (Homo sapiens) (P04839 whole entry, looked up): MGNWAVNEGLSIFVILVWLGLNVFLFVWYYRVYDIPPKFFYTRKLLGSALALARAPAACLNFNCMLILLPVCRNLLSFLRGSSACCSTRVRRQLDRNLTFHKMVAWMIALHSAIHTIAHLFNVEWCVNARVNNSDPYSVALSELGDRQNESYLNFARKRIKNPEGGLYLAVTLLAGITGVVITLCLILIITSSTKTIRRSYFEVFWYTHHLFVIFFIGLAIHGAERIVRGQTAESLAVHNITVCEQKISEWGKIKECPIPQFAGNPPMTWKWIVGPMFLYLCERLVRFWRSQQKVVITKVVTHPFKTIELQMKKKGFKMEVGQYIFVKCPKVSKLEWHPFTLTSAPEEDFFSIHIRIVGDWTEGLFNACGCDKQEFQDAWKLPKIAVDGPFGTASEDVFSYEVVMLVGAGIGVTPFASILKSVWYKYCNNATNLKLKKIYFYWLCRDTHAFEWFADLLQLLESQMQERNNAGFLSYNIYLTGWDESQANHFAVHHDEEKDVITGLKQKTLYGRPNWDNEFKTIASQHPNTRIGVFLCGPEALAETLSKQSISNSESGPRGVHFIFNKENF
# [9] = target: NADPH oxidase 4 (Homo sapiens) (UniProt Q9NPH5); assay: NOX4-dependent H2O2 signal modulators, primary screen, NOX inhibitor project, cell-based, HEK293-NOX4, tetracycline-induced, Amplex Red fluorescence (AID 1160); settings: 45 min, higher = more signal, called active from +8 up or from −8 down
# Sequence of NADPH oxidase 4 (Homo sapiens) (Q9NPH5 whole entry, looked up): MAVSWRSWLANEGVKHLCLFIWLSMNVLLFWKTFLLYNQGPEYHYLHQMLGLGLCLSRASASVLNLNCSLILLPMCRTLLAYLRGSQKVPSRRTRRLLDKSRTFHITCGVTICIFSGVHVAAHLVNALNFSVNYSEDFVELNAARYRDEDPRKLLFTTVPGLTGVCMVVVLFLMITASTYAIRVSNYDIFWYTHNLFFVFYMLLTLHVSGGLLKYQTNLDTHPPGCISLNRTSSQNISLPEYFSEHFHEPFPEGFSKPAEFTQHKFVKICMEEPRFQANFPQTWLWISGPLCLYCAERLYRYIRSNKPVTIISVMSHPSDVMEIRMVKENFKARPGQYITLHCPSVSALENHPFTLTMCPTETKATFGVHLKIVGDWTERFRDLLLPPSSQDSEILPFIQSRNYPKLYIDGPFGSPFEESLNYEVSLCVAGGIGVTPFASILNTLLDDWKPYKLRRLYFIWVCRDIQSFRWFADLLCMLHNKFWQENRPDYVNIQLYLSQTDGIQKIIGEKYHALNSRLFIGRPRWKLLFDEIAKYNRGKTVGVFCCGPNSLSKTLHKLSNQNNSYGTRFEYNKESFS
# [10] = target: NADPH oxidase 5 (Homo sapiens) (UniProt Q96PH1); assay: NOX5-dependent H2O2 signal modulators, primary screen, NOX inhibitor project, cell-based, HEK293-NOX5, Amplex Red fluorescence (AID 1161); settings: HEK293-NOX5, ionomycin, 45 min, higher = more signal
# Sequence of NADPH oxidase 5 (Homo sapiens) (Q96PH1 whole entry, looked up): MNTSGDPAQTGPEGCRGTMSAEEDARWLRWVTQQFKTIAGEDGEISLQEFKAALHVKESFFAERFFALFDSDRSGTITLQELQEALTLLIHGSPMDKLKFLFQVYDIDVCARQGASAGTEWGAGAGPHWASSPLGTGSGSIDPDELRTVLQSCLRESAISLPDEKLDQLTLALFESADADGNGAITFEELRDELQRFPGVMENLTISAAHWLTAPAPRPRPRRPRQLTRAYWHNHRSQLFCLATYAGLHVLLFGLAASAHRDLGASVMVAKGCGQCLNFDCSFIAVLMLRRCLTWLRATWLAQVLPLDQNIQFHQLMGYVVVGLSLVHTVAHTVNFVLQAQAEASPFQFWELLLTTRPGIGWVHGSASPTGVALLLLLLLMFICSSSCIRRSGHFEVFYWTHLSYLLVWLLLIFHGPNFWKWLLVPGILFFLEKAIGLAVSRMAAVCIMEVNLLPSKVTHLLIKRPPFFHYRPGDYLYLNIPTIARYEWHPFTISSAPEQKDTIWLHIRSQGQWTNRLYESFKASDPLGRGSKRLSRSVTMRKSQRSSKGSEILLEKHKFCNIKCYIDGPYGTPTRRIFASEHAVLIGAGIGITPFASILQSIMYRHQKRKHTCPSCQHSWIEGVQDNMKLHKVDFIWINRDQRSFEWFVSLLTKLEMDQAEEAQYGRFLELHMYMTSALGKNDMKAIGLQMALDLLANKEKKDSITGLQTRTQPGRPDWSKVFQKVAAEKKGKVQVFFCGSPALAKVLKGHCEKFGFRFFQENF
# [11] = A549 cell viability effects, profiling panel, calcein-AM fluorescence, 48 h, basal (AID 1162); settings: higher = more signal; further: test concentration not given here
# [12] = adipocyte viability effects, profiling panel, cell-based, 3T3-L1 adipocytes, calcein-AM fluorescence, 48 h, basal (AID 1163); settings: 3T3-L1 adipocytes viability, higher = more signal; further: test concentration not given here
# [13] = HepG2 cell viability effects, profiling panel, calcein-AM fluorescence, 48 h, basal (AID 1164); settings: higher = more signal; further: test concentration not given here
# [14] = MM1S cell viability effects, profiling panel, calcein-AM fluorescence, 48 h, basal (AID 1165); settings: higher = more signal;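 further: viability of MM1S multiple myeloma cells under basal unstimulated conditions; test concentration not given here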
# [15] = basal RPMI8226 viability, no added stimulus, profiling panel, cell-based, calcein-AM fluorescence, 48 h, PK04 Diversity Set (AID 1166); settings: RPMI8226 myeloma viability, higher = more signal;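 further: cells grown under basal conditions without added stimulus; test concentration not given here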
# [16] = basal HepG2 mitochondrial membrane potential changes, profiling panel, cell-based, JC-1 fluorescence, 24 h, 100 nL compound (AID 1167); settings: higher = more signal; further: test concentration not given here
# [17] = basal 3T3-L1 adipocyte mitochondrial potential changes, profiling panel, cell-based, JC-1 fluorescence, 3T3-L1 adipocytes, 24 h, 100 nL compound (AID 1168); settings: JC-1 mitochondrial fluorescence, higher = more signal, called active from +8 up or from −8 down; further: test concentration not given here
# [18] = basal RPMI8226 mitochondrial membrane potential changes, profiling panel, cell-based, JC-1 fluorescence, 24 h, 100 nL compound (AID 1169); settings: RPMI8226 myeloma, JC-1 mitochondrial potential fluorescence, higher = more signal; further: test concentration not given here
# [19] = basal MM1S mitochondrial membrane potential changes, profiling panel, cell-based, JC-1 fluorescence, 24 h, 100 nL compound (AID 1170); settings: higher = more signal; further: test concentration not given here
# [20] = A549 lung cancer cell viability effects, profiling panel, resazurin fluorescence, 24 h, PK04 Diversity Set (AID 1171); settings: higher = more signal, called active from +8 up or from −8 down; further: test concentration not given here
Structure (SMILES),z-score [1],composite z-score [2],z-score [3],z-score [4],z-score [5],z-score [6],z-score [7],z-score [8],z-score [9],z-score [10],z-score [11],z-score [12],z-score [13],z-score [14],z-score [15],z-score [16],z-score [17],z-score [18],z-score [19],z-score [20]
O=C1O[C@H](c2ccccc2)[C@H](c2ccccc2)N2[C@H]1[C@@H](C(=O)NC[C@H](O)c1ccccc1)[C@]1(C(=O)Nc3ccccc31)[C@H]2c1ccc(OCCO)cc1,-1.26 (inactive),0.159,4.2 (inactive),1.36 (inactive),0.179 (inactive),1.47 (inactive),0.0578,1.55 (inactive),1.02 (inactive),1.34,-0.425,1.61,-1.41,-2.53,-3.09,-2.29,1.95 (inactive),-1.21,-1.21,-0.333 (inactive)
COCCOC(=O)N1C(=O)[C@@]2(c3ccccc31)[C@H](c1ccc(O)cc1)N1[C@H](c3ccccc3)[C@H](c3ccccc3)OC(=O)[C@H]1[C@@H]2C(=O)NC[C@H](O)c1ccccc1,0.0221 (inactive),0.132,1.06 (inactive),0.664 (inactive),0.515 (inactive),0.563 (inactive),0.104,0.873 (inactive),0.0245 (inactive),0.604,0.205,1.15,0.311,-0.534,-1.99,-1.02,-0.184 (inactive),0.266,-0.142,-1.1 (inactive)
COCCCNC(=O)[C@@]1(Cc2ccccc2)N=C(c2ccc(OCCCO)cc2)O[C@H]1c1ccccc1,-0.146 (inactive),0.39,19.7 (active),3.35 (inactive),-0.321 (inactive),0.32 (inactive),-0.628,-0.981 (inactive),1.11 (inactive),1.86,-0.736,-0.493,-0.104,-1.03,-0.856,0.00935,0.425 (inactive),-1.11,-0.314,1.57 (inactive)
CCCCCN1CC=CC23O[C@@H]4/C=C\CCCOC(=O)C4[C@H]2C(=O)N(C(CO)C(C)C)[C@@H]3C1=O (stereo not given in full),1.52 (inactive),-0.113,0.724 (inactive),0.264 (inactive),0.29 (inactive),0.0866 (inactive),0.0595,1.59 (inactive),0.481 (inactive),2.17,-0.436,0.737,-1.05,0.693,0.108,-0.335,-0.0791 (inactive),0.0204,-0.407,0.534 (inactive)
O=C1O[C@H](c2ccccc2)[C@H](c2ccccc2)N2[C@H]1[C@@H](C(=O)O)[C@]1(C(=O)Nc3ccc(C#CCCO)cc31)[C@H]2c1ccc(O)cc1,1.4 (inactive),0.334,1.43 (inactive),0.4 (inactive),0.735 (inactive),0.531 (inactive),0.282,-0.185 (inactive),-0.455 (inactive),0.157,1.46,0.339,-0.215,0.536,0.858,-0.308,-0.395 (inactive),-0.896,-0.565,1.52 (inactive)
C=CCOC(=O)[C@H]1[C@@H]2C(=O)O[C@@H](c3ccccc3)[C@@H](c3ccccc3)N2[C@@H](c2ccc(OCCOC(=O)[C@H]3C[C@H]4C(=O)N5CCC[C@H]5C(=O)N4[C@H]3c3ccc(O)cc3)cc2)[C@]12C(=O)Nc1ccccc12,-0.827 (inactive),0.227,1.72 (inactive),1.25 (inactive),1.58 (inactive),0.889 (inactive),-0.352,2.25 (inactive),1.39 (inactive),1.87,-0.45,1.46,0.226,-0.0596,-0.653,-1.37,1.22 (inactive),-0.515,-0.857,0.315 (inactive)
CCCCCN1CC=CC23O[C@@H]4/C=C\CCCOC(=O)C4[C@H]2C(=O)N(CCCO)[C@@H]3C1=O (stereo not given in full),2.27 (inactive),-0.353,1.33 (inactive),0.212 (inactive),-1.43 (inactive),-0.678 (inactive),0.696,1.46 (inactive),0.42 (inactive),2.13,-0.335,1.65,-0.495,0.759,0.424,-0.472,-0.0755 (inactive),0.362,0.286,0.937 (inactive)
O=C(NCC(F)(F)F)[C@@H]1c2ccccc2C(=O)N(C2CCCCC2)[C@H]1c1ccc(CO)cc1,-0.36 (inactive),-0.146,0.732 (inactive),-0.243 (inactive),0.0266 (inactive),0.18 (inactive),-0.216,0.292 (inactive),-0.755 (inactive),0.211,0.216,0.48,0.354,-0.515,0.597,0.912,-1.29 (inactive),0.329,1.67,1.21 (inactive)
COC(=O)[C@@]1(Cc2ccccc2)[C@H]2c3cc(C(=O)N4CCCC4)n(Cc4cccc5ccccc45)c3C[C@H]2CN1C(=O)c1ccccc1,-1.22 (inactive),1.71,6.74 (inactive),1.43 (inactive),1.27 (inactive),1.3 (inactive),-0.503,0.586 (inactive),-0.237 (inactive),1.05,-0.692,-0.57,-0.824,-1.42,-3.92,1.04,-2.12 (inactive),-0.784,-1.74,-1.19 (inactive)
CC(C)OC(=O)C=C1C[C@@H](c2ccccc2C(F)(F)F)O[C@@H](c2ccccc2C(F)(F)F)O1,-0.66 (inactive),-0.0011,1.66 (inactive),1.55 (inactive),0.632 (inactive),0.659 (inactive),-0.491,0.441 (inactive),-0.64 (inactive),-0.774,-0.677,-0.984,0.761,0.737,0.217,0.752,0.341 (inactive),0.589,-0.541,1.08 (inactive)
CCCC=C(CCC)[C@@H](NS(=O)(=O)c1cccs1)c1ccc(C(=O)OC)cc1,-1.35 (inactive),0.133,1.19 (inactive),0.0633 (inactive),1.28 (inactive),0.567 (inactive),-1.13,-0.547 (inactive),-3.59 (inactive),0.708,-3.9,0.532,-5.36,-3.33,-4.74,-4.43,1.24 (inactive),-0.819,-2.8,4.56 (inactive)
C=CCN(Cc1ccccc1)C(=O)C(c1cccs1)N(CCOCCO)C(=O)/C=C\C(=O)O (stereo not given),2.73 (inactive),-0.191,2.39 (inactive),-0.398 (inactive),0.213 (inactive),-0.281 (inactive),3.21,-0.00856 (inactive),-0.515 (inactive),-0.659,0.902,0.345,0.849,1.62,1,-0.138,0.0415 (inactive),0.158,-1.37,-0.221 (inactive)
CCCC#C[Si](O[C@H](CC)c1cn([C@H](CO)Cc2ccccc2)nn1)(C(C)C)C(C)C,1.12 (inactive),0.145,0.442 (inactive),0.479 (inactive),-1.31 (inactive),0.752 (inactive),-0.675,0.819 (inactive),0.272 (inactive),0.493,0.0096,-0.263,0.0341,-1.21,0.0028,-0.371,0.406 (inactive),0.78,-0.752,0.401 (inactive)
O=C1O[C@H](c2ccccc2)[C@H](c2ccccc2)N2[C@H]1[C@@H](C(=O)O)[C@]1(C(=O)Nc3ccc(C#CC4=CCCCC4)cc31)[C@H]2c1ccccc1OCCO,-0.611 (inactive),1.44,-1.84 (inactive),-1.36 (inactive),-14.6 (active),-1.92 (inactive),0.296,2.51 (inactive),-1.94 (inactive),-1.08,-0.986,-1.21,-4.28,-3.3,-4.21,-3.56,1.39 (inactive),-0.935,-1.68,-1.84 (inactive)
C=C/C=C/[C@H]1C(=C)CN([C@@H](Cc2ccccc2)C(=O)OC)[C@@H]1[C@H](O)Cc1ccccc1,0.297 (inactive),-0.239,1.09 (inactive),0.804 (inactive),-0.207 (inactive),0.257 (inactive),-0.344,-0.66 (inactive),-0.432 (inactive),-0.723,-0.0859,-0.178,-0.0232,-2.2,-1.52,-1.06,-0.882 (inactive),-0.317,0.165,-0.138 (inactive)
CN1C(=O)C2C=CC(C(O)C3CCCCC3)N(Nc3ccc([N+](=O)[O-])cc3[N+](=O)[O-])C2C1=O (stereo not given),-1.06 (inactive),0.181,1.72 (inactive),0.519 (inactive),-0.226 (inactive),0.532 (inactive),-0.511,-1.18 (inactive),0.889 (inactive),0.414,-0.798,-0.156,-0.905,-0.193,-0.849,-1.18,-0.299 (inactive),0.464,0.314,0.421 (inactive)
CCOC(=O)C[C@H]1[C@H](OC(=O)Cc2ccc3c(c2)OCO3)[C@@H](NC(=O)c2ccc(-c3ccccc3)cc2)c2cc(OCCCO)ccc2N1C(=O)Cc1ccc(OC)cc1,2.84 (inactive),0.123,25.4 (active),11.2 (active),-0.67 (inactive),0.464 (inactive),1.74,-1.35 (inactive),1.26 (inactive),2.24,2.24,0.53,1.09,0.704,1.1,2.33,0.242 (inactive),0.679,-1.03,-0.0841 (inactive)
